High-throughput results deposited in PubChem BioAssay by several laboratories.
CYP2C19 inhib = blockers of cytochrome P450 2C19 activity – biochemical, luminescence, ADME assay, primary screen. P33261. 96,000 compounds, 21% hits. CYP2C19 Supersomes, luciferin-H EGE luminescence, 30 min. inhibition, % at 5 µM. AID 778, 2007;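 active means CYP2C19 inhibition above a set limit at 5 µM in the primary screen, cut at about 50% in these data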
CYP2C19 activ = human CYP2C19 activators, primary screen, biochemical, luminescence; Cytochrome P450 2C19 (Homo sapiens), P33261; AID 1025, 2008; recombinant CYP2C19, luciferin-H EGE luminescence; stronger effect = higher value; 0 = fully inhibited enzyme, 1 = untreated enzyme; activation factor at 5 µM; 96,000 tested, under 10 active;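 active means activation factor of at least 2 at 5 µM in the primary screen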
CYP2C9 activ = human CYP2C9 activators, primary screen, biochemical, luminescence; Cytochrome P450 2C9 (Homo sapiens), P11712; recombinant CYP2C9, luciferin-H conversion; stronger effect = higher value; factor 1 = untreated enzyme, 0 = blocked; activation factor at 5 µM; 96,000 compounds, 1.4% hits; AID 1024, 2008;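 active means activation factor of 2 or more for CYP2C9 at a 5 µM dose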
Target sequence (P11712 whole entry, looked up): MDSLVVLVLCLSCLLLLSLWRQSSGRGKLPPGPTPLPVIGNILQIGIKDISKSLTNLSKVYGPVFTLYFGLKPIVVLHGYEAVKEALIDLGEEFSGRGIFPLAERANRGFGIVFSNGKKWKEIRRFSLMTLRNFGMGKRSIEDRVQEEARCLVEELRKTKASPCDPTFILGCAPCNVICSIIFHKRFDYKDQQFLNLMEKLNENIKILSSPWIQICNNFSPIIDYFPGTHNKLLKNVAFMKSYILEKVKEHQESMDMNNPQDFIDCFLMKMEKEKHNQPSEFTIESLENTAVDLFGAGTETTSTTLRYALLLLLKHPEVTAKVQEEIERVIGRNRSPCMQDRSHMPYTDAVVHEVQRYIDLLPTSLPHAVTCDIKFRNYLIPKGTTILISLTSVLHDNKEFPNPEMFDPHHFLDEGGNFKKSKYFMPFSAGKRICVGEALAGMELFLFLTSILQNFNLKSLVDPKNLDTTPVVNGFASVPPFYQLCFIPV
CYP2C9 inhib = blockers of cytochrome P450 2C9 activity – biochemical, luminescence, ADME assay, primary screen; P11712; CYP2C9 Supersomes, luciferin-H conversion; inhibition, % at 5 µM; 96,000 compounds, 20% hits; AID 777, 2007;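 active means blocking of liver enzyme CYP2C9 beyond about 50% at 5 µM, limit read from the data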
Cav32 inh = Cav3.2 calcium influx blockers – cell-based, Fluo-4 calcium fluorescence, FDSS, MLSMR library, primary screen | Voltage-dependent T-type calcium channel subunit alpha-1H (Homo sapiens), O95180 | 100,000 compounds, 4% hits | B-score at 10 µM | Cav3.2-expressing cells; stronger effect = lower value;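 active means single-dose well whose peak fluorescence ratio is a statistical outlier from its plate by either plate-standardised score or position-corrected B-score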
Of the large screens only hits and unclear results are named; the others gave an inactive call. Rows were chosen to be rich in hits. Some 27% of all compounds tested hit in one or more screens of this group.

COc1ccc(C(=O)Nc2nc3nc(-c4ccccc4)cc(=O)n3[nH]2)cc1	none
CCn1c(SCC(=O)Nc2ccccc2C(=O)OC)nnc1-c1cccc(C)c1	CYP2C19 inhib 98.7, CYP2C9 inhib 68.0
COC(=O)CC(NC(=O)c1ccco1)c1ccc(C(C)C)cc1 (centres undefined)	none
CCCCCn1c2nc3ccccc3nc2c2c(=O)n(CC3CCCO3)c(C)nc21 (centres undefined)	CYP2C9 inhib 74 (no result: Cav32 inh)
Cc1ccccc1OCC(O)Cn1c(NCc2ccco2)nc2c1c(=O)n(C)c(=O)n2C (centres undefined)	CYP2C19 inhib 86.9, CYP2C9 inhib 92.6
O=C(CC(NS(=O)(=O)c1ccc(Cl)cc1)c1ccco1)NCc1ccco1 (centres undefined)	CYP2C19 inhib 61 (no result: Cav32 inh)
O=C(CCN1CCN(c2ccc(F)cc2)CC1)Nc1ccccc1F	CYP2C19 inhib 66.3, CYP2C9 inhib 60.3
Cc1ccc2[nH]cc(C(=O)CN3CCOCC3)c2c1	none
CCn1c(=O)cc(SCC(=O)NCCCN2CCN(c3ccccc3F)CC2)c2ccccc21	Cav32 inh -3.4
COc1ccc(S(=O)(=O)N2CCCC2C(=O)Nn2cnnc2)cc1 (centres undefined)	none
N#Cc1ccc2ccn(CC(=O)NC3CCCCC3)c2c1	none
Cc1nn(C(C)(C)C)c(OC(=O)c2ccco2)c1Sc1ccccc1	CYP2C9 inhib 61
CC(C)c1ccc(OCc2ccc(C(=O)N3CCN(c4ccccn4)CC3)cc2)cc1	none
C=C(C)CSCc1nc2ccccc2[nH]1	CYP2C19 inhib 90.3 (no result: Cav32 inh)
CCOc1ccc(C(=O)NCc2ccncc2)cc1OCC	none
Cc1nn(CC(=O)O)c2ccccc12	none
CC(NC(=O)c1ccc(Cl)cc1)c1nnc(SCc2ccc([N+](=O)[O-])cc2)n1C (centres undefined)	none (no result: Cav32 inh)
Cc1ccccc1NC(=O)c1cccc(N2C(=O)C3C4CCC(C4)C3C2=O)c1 (centres undefined)	CYP2C9 inhib 56.6
O=[N+]([O-])c1ccccc1C1Nc2cccc3cccc(c23)N1	CYP2C19 inhib 99, CYP2C9 inhib 70
COc1ccc(CC(=O)Nc2cc(Cl)ccc2O)cc1	CYP2C19 inhib 92, CYP2C9 inhib 59
CCOC(=O)c1ccc(NC(=O)C(C)NS(=O)(=O)c2ccc(OC)cc2)cc1 (centres undefined)	CYP2C19 inhib 50.5
Cc1ccc(C(=O)N/C(=C\c2cccs2)C(=O)NCc2ccncc2)cc1	none
COc1ccc(C/C(N)=N/OC(=O)C(c2ccccc2)c2ccccc2)cc1OC	none
Cc1nc(N2CCN(Cc3ccccc3)CC2)nc2c1C(=O)CCC2	CYP2C19 inhib 55 (no result: Cav32 inh)
O=S(=O)(NCCc1ccccc1)c1ccc(S(=O)(=O)N2CCCCC2)cc1	none
CCOc1ccc(OCc2ccc(C(=O)OCc3ccccn3)o2)cc1	CYP2C19 inhib 50.3, CYP2C9 inhib 55.3 (no result: Cav32 inh)
C=CCc1ccccc1OCC(O)CN1CCN(c2ccc(OC)cc2)CC1 (centres undefined)	CYP2C19 inhib 50.5
COc1ccc(Cc2nnc(NC(=O)CSc3ccccc3)s2)cc1	none
COc1cccc(NC(=S)N(CCc2nc3cc(C)c(C)cc3[nH]2)Cc2cccnc2)c1	none
Cc1ccc(C2C(C#N)=C(N)Oc3c2c(=O)n(C)c(=O)n3C)cc1 (centres undefined)	CYP2C9 inhib 56
CC(=O)Nc1sc2c(c1C(c1ccccc1)N1CCOCC1)CCCC2 (centres undefined)	Cav32 inh -6.3
CCCOC(=O)c1c(N)sc2c1CCC2	CYP2C9 inhib 50.0
COc1ccc(Cn2nnnc2CN(Cc2cc3cc(C)ccc3[nH]c2=O)C2CCCC2)cc1	none
Fc1cccc(Cn2ccc(-c3ccc4c(c3)OCO4)n2)c1	CYP2C19 inhib 95, CYP2C9 inhib 86
c1ccc2c(-c3nc(-c4ccncc4)no3)cccc2c1	CYP2C19 inhib 88.9
CN(C)S(=O)(=O)N1CCC(c2ccc(F)cc2)C(COc2ccc3c(c2)OCO3)C1 (centres undefined)	CYP2C19 inhib 78.7, CYP2C9 inhib 94.8 (no result: Cav32 inh)
Cc1cc(Cl)ccc1Oc1nc(-c2ccc(F)cc2)ccc1C#N	none
CC(=O)C1=C(C)OC(N)=C(C#N)C1c1ccncc1 (centres undefined)	none
Cc1cccc(OCCOc2ccc(/C=N/NC(=O)Cc3nnc(N)s3)cc2)c1	none
COc1ccc(CCCC(=O)NC2CCCCC2)cc1	none
Cc1cccc(-c2noc(CN(C(=O)c3ccc4c(c3)OCO4)C(C)C)n2)c1	Cav32 inh -5.1
CC1=C(OC(=O)c2ccccc2)C(C)(C)C(c2ccccc2)OC1=O (centres undefined)	none
CC1(C)C(=O)OC(c2c(F)c(F)c(F)c(F)c2F)C2(CCCCC2)C1=O (centres undefined)	none (no result: Cav32 inh)
COc1ccc(/C=N/NC(=O)C(=O)N2CCN(c3ccccc3OC)CC2)cc1	none
CCCC(C)C(=O)Nc1cccc(NC(C)=O)c1 (centres undefined)	none
Cc1cc(NC(=O)CCC(=O)N(CC(=O)NCC2CCCO2)Cc2ccc(F)cc2)no1 (centres undefined)	none (no result: CYP2C19 inhib, CYP2C19 activ, CYP2C9 activ, CYP2C9 inhib)
O=C(NCCc1c[nH]c2ccc(Cl)cc12)c1cccnc1	CYP2C19 inhib 90.9, CYP2C9 inhib 86.8
Cc1ccc(Cl)cc1NC(=O)COC(=O)C12CC3CC(CC(C3)C1)C2	none
C#Cc1ccc([C@H]2C=C(C(=O)NCc3nc4ccccc4[nH]3)O[C@@H](OCC)[C@@H]2CCCO)cc1	none (no result: CYP2C19 inhib, CYP2C19 activ, CYP2C9 activ, CYP2C9 inhib)
O=C(Nc1ccc(Cl)c(Cl)c1)OCc1cncs1	CYP2C19 inhib 99, CYP2C9 inhib 97
Cc1ccc(C(=O)Oc2cccc(NC(=O)c3cccs3)c2)cc1S(=O)(=O)N1CCOCC1	CYP2C9 inhib 58
COc1ccc(CNC(=O)C2CCN(S(=O)(=O)c3cc(OC)ccc3OC)CC2)cc1	CYP2C19 inhib 64.9
COc1ccc(C(=O)Nn2cnnc2)c(OC)c1	none
COc1ccc(CN(Cc2ccccn2)C(=O)CN2C(=O)COc3ccccc32)cc1	none
O=C(NCC1CCCO1)C1CCCN(S(=O)(=O)c2cccc3nsnc23)C1 (centres undefined)	none
CCOC(=O)c1ccccc1NS(=O)(=O)c1ccccc1F	CYP2C19 inhib 89, CYP2C9 activ 2.9
Cc1cc(NC(=O)c2ccccc2NS(=O)(=O)c2c(C)c(C)cc(C)c2C)no1	CYP2C9 inhib 66 (no result: Cav32 inh)
Cc1ccc(S(=O)(=O)N2CCN(C(=O)C3Cc4ccccc4CN3C(=O)c3ccco3)CC2)cc1 (centres undefined)	none
CC1CCCN(C(=O)CSCC(=O)Nc2nc(-c3cccs3)cs2)C1 (centres undefined)	Cav32 inh -5.2
Nc1nnc(SCC(=O)NCCOc2ccccc2)s1	none (no result: CYP2C19 inhib, CYP2C19 activ, CYP2C9 activ, CYP2C9 inhib)
O=C(/C=C/c1ccc(Cl)c([N+](=O)[O-])c1)NCc1cccnc1	none (no result: CYP2C19 inhib, CYP2C19 activ, CYP2C9 activ, CYP2C9 inhib)
